# In the library only some 19% were active in any assay of this set; here they are far more common.
# HT1080 IDH1KD tx: kills HT-1080 cells with IDH1 knockdown; HT-1080 IDH1 knockdown viability, ATP luminescence, 48 h; Potency, µM (doses to about 46.1 µM), for inactives: top-dose activity, negative = toxicity, most hits filed as cytotoxic; 360,000 compounds, 2% hits; AID 686971;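 note: potency is the fitted concentration of half-maximal effect; 0% = DMSO wells and -100% = cell-free medium wells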
#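 % activity derives from luminescence (CellTiter-Glo), normalised to DMSO and no-cell wells. HT-1080-IDH1KD cells, 750/well, had 48 h compound exposure at 37 °C.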
# HT1080-NT tox: kills 2HG-producing HT-1080-NT fibrosarcoma cells; HT-1080-NT fibrosarcoma viability, CellTiter-Glo ATP luminescence, 48 h; Potency, µM (highest dose often 46.1 µM), without a hit: top-dose activity, negative = less viability, most hits filed as cytotoxic; 360,000 compounds, 1.6% hits; AID 686970;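 note: NT is the 2HG producing partner of a matched IDH1 knockdown line; potency is the fitted concentration of half-maximal effect; 0% = DMSO-treated cells and -100% = media-only wells without cells; nearly all actives have a fitted effect of over 55% in size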
#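 Luminescent CellTiter-Glo readout after 48 hours of compound exposure at 37 degrees C defined viability of HT-1080-NT cells. Activity was normalized to DMSO wells and cell-free media wells; concentration-response curves were fitted and assigned curve classes.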
# TDP1 cell noCPT: qHTS for Inhibitors of human tyrosyl-DNA phosphodiesterase 1 (TDP1): qHTS in cells in absence of CPT | DT40 Tdp1-/- hTDP1 cells, no CPT, ATP luminescence, 48 h | Potency, µM (doses to about 46.2 µM), inactives show at the highest dose activity change, negative = growth inhibition, most hits filed as inhibitors | 420,000 compounds, 15% hits; note: potency is the fitted concentration of half-maximal effect; nearly all actives have a fitted effect of over 55% in size
#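 A cellular qHTS used chicken DT40 cells lacking endogenous Tdp1 but carrying stably transfected human TDP1. Compounds were applied without camptothecin, and cell growth kinetics were judged by ATP-dependent luminescence after ≥48 hr.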
# IL-1B inflam inh: blocks inflammasome-driven IL-1 beta release; THP-1 LPS/ATP IL-1B secretion, AlphaLISA, 16 h; stronger effect = lower value; activity change, % at 57.5 µM; 360,000 compounds, 4.7% hits; AID 743279; in the data active = activity change below about -50%; inconclusive = mostly about -30% to -49%
#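 THP-1 cells pretreated 1 hr with compounds (up to 57.5 uM final), then stimulated with LPS (250 ng/mL final) plus ATP (1.25 mM final); secreted IL-1B measured by AlphaLISA after 16 hr, decreased signal indicating inhibition.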
# ELG1 repair inh: inhibitors of ELG1-dependent DNA repair in HEK293T cells; HEK293T ELG1-luciferase reporter, luminescence, 16 h; DNA damage induced by 5-fluorouridine; 330,000 compounds, 2.3% hits; AID 504467; Potency, µM (series often up to 46.1 µM), for inactives: at the highest dose activity change, negative = inhibition, actives largely listed as inhibitors; note: potency is the fitted concentration of half-maximal effect; nearly all actives have a fitted effect of over 55% in size
#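 Overnight (16 hr) co-exposure of 2,000 cells/well to 5-fluorouridine and compound at 37 °C preceded detection. Luciferase was quantified via ONE-Glo luminescence; loss of signal denotes inhibition.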
# DT40 TDP1 CPT: DT40-hTDP1 cell growth loss with CPT; chicken DT40 Tdp1-/-;hTDP1 cells + 20 nM CPT, ATP luminescence, 48 h; Potency, µM (titrated, usually from 46.2 µM), for the others: at the highest dose activity change, negative = growth inhibition, usual class: inhibitors; 420,000 compounds, 12% hits; AID 686979; note: potency is the fitted concentration of half-maximal effect; nearly all actives have a fitted effect of over 55% in size
#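 Chicken DT40 Tdp1-/- cells complemented with human TDP1, 400 cells/well, exposed to compounds plus 20 nM camptothecin for at least 48 h at 37 C; viability read as ATP content by CellTiter-Glo luminescence.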
# * = called active by the depositor; ? = inconclusive; . = not tested or not shown; [ ] = dose if it differs, or a comment. Unless noted, calls come from the whole dose curve; as a rule, active = well fitted curve in the direction sought with a large enough effect; inconclusive = small, poorly fitted or top-dose-only effect, or another doubt; inactive = no such curve, though single readings can be large; an effect the other way counts as inactive or inconclusive. Unless noted, % is set by controls: 0 for no effect and ±100 for the full control effect.
SMILES,HT1080 IDH1KD tx,HT1080-NT tox,TDP1 cell noCPT,IL-1B inflam inh,ELG1 repair inh,DT40 TDP1 CPT
CSc1nc(O)cc(=O)n1-c1ccc(F)cc1,2%,4%,2%,-8,6%,-2%
COc1ccc(C2=C(C)C(=NCCCN3CCN(c4cc(C)ccc4C)CC3)NS2(=O)=O)cc1,.,.,-103%,.,.,4.6µM*
CSCCC(NC(N)=O)C(=O)Nc1ccc(F)c(Cl)c1 (stereo not drawn),1%,7%,-10%,15,9%,-6%
CCOc1ccc(-c2c(C)nn3c(C)c(C(=O)NCc4cccc(OC)c4)cnc23)cc1OCC,.,.,?,.,.,9.2µM*
CCOC(=O)N1CCC(Nc2c(Nc3ccc(F)cc3)c(=O)c2=O)CC1,-1%,-13%,-11%,31,2%,-18%
CC(=O)Nc1ccc(C(=O)N/N=C/c2ccccc2OC(=O)c2ccc(Cl)cc2)cc1,23µM*,?,10µM*,71,?,9.2µM*
O=C(CC1(O)C(=O)N(CCc2ccccc2)c2ccccc21)c1ccco1 (stereo not drawn),18%,23%,2.9µM*,15,0%,5.8µM*
O=[N+]([O-])c1ccc(Oc2cccc3cccnc23)c([N+](=O)[O-])c1,23µM*,?,6.5µM*,-29,-1%,5.2µM*
O=C(Cc1ccc(Br)cc1)N1CCOCC1,23%,12%,6%,4,?,6%
Cc1cc(N2CCC(C)CC2)nc2ccc(NC(=O)/C=C/c3cccc(Cl)c3)cc12,.,.,4.1µM*,.,.,6.5µM*
O=C(COc1ccc(Cl)cc1)Nc1ccc(CN2CCOCC2)cc1,0%,-1%,?,-5,?,-24%
Cc1ccnc(NS(=O)(=O)c2ccc(NC(=O)c3ccc4c(c3)OCCO4)cc2)n1,-5%,-2%,-19%,0,4%,-9%
COc1cc(N)c(Cl)cc1C(=O)CCC1CCN(CCNS(C)(=O)=O)CC1,.,.,-14%,.,.,-15%
Cc1ccc2nc(-c3ccc(NC(=O)CN4C(=O)NC(C)(c5ccc(OC(F)F)cc5)C4=O)cc3)sc2c1 (stereo not drawn),?,?,23µM*,-5,?,15µM*
Cc1nnc(Sc2cc(C(=O)NC3CC3)c3ccccc3n2)s1,6%,11%,7.3µM*,-6,-17%,?
O=C(NNC(=S)NC(=O)c1ccc(F)cc1)c1cccnc1,-13%,-21%,18µM*,22,-16%,?
O=c1nc(Nc2ccc(Br)cc2)sc2ccc([N+](=O)[O-])cc12,-4%,-18%,-2%,23,6%,-16%
CCN1C(=O)C(NC(C)=O)c2cc(OC)ccc21 (stereo not drawn),13%,16%,3%,8,0%,12%
CCc1nc2ccc(C(=O)NCCOc3ccc(OC)cc3)cn2c1N(C)Cc1cccs1,?,?,?,-52*,.,?
CC1CC(C)(C)NC(=S)N1CCCC(=O)Nc1ccc(Br)cc1 (stereo not drawn),?,-5%,?,-78*,-7%,?
COc1ccccc1Oc1nc2ccccn2c(=O)c1/C=C(\C#N)C(=O)Nc1c(C)n(C)n(-c2ccccc2)c1=O,-15%,3%,-17%,.,?,4%
CCc1ccc(NC(=O)Cn2c(=O)c3cccn3c3ccccc32)cc1,?,?,4.1µM*,-1,30%,16µM*
Cc1cc(C)nc(N2N=C(c3ccccc3)CC2=O)n1,4%,-2%,1%,-23,?,-3%
S=C(Nc1ccc(Cc2ccncc2)cc1)Nc1cccc(Cl)c1,-20%,-1%,-22%,-9,-3%,-3%
COc1ccc(N(CC(=O)NCc2cccs2)S(=O)(=O)c2ccc(F)cc2)cc1,9%,1%,7%,-12,2%,-6%
SMILES,HT1080 IDH1KD tx,HT1080-NT tox,TDP1 cell noCPT,IL-1B inflam inh,ELG1 repair inh,DT40 TDP1 CPT
N#Cc1cccc(NC(=O)c2nc(-c3ccccc3)n(-c3ccccc3)n2)c1,-1%,-12%,18µM*,-20,?,?
CCOC(=O)[C@]12CCC=C1N(Cc1ccc3c(c1)OCO3)C(=O)[C@H](CC(=O)NCC13CC4CC(CC(C4)C1)C3)C2,?,?,23µM*,?,.,?
COCCNC(=O)c1cc(S(=O)(=O)N(C)C2CCCCC2)ccc1Cl,9%,6%,-30%,34,.,-28%
CN(C(=O)COC(=O)c1c2c(nc3ccccc13)/C(=C/c1cccc([N+](=O)[O-])c1)CCC2)C1CCS(=O)(=O)C1 (stereo not drawn),5.8µM*,?,5.2µM*,0,5.8µM*,3.3µM*
OC(CCCN1CCCCC1)(c1ccccc1)c1ccc(C(F)(F)F)cc1 (stereo not drawn),?,?,18µM*,-22,.,?
Cc1ccc(S(=O)(=O)N/N=C/c2cccn2-c2ccc(Cl)cc2)cc1,-4%,-8%,-21%,17,?,?
O=c1c2ccccc2[nH]c2ccc(F)cc12,-3%,-4%,9.2µM*,-22,?,21µM*
CC1(C(=O)Nc2ccccc2)Cc2c(-c3cccc(C(N)=O)c3)ccnc2O1 (stereo not drawn),7%,1%,-21%,-9,.,?
CCCCCCn1c(C(C)O)nc2ccccc21 (stereo not drawn),-5%,-6%,?,35,0%,?
O=C(NCc1ccccc1)C1c2ccccc2OCC(=O)N1Cc1ccc2c(c1)OCO2 (stereo not drawn),?,-1%,?,12,.,?
CC(=O)c1ccc(-n2cc(-c3ccc(C(C)(C)C)cc3)[n+]3c2SCCC3)cc1,?,?,0.16µM*,-25,7.3µM*,0.21µM*
CCN(C(=O)/C=C/c1ccc2c(c1)OCO2)c1ccccc1,16%,21%,?,-4,10%,?
COC(=O)c1c(N)n(-c2ccc(OC)c(Cl)c2)c2nc3ccccc3nc12,.,.,-27%,.,.,?
CCOc1ccc(S(=O)(=O)N2CCCCCC2)cc1,1%,3%,-15%,-7,0%,2%
O=C(NCC1OCCc2ccccc21)c1cc(COc2ccc(F)cc2Cl)on1 (stereo not drawn),-2%,2%,?,-14,-1%,-26%
CC(NC(=O)Nc1ccc(Cl)cc1)C(c1cccs1)N1CCOCC1 (stereo not drawn),?,?,?,-4,-6%,?
Cc1ccc(S(=O)(=O)N2CCCC(C(=O)N(Cc3cccs3)C3CC3)C2)cc1 (stereo not drawn),-11%,-1%,13µM*,-9,?,13µM*
